Measurements: the supplement of paper PMC9925115

These molecules were tested on FLX1 + dox-induced PRKAR1A G325D (assay: difference in log2 fold change of viability vs plate median (dox-induced PRKAR1A G325D minus uninduced); higher = compound less effective when PKA is inhibited). Conditions: concentration: not stated (2 or 5 uM); 5 days.
Description: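 For each plate a log2 fold change vs the plate median was derived, and the values without dox were subtracted from those with dox, averaged over three biological replicates.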

Going from `CC[C@@H]1C(=O)N(C)c2cnc(Nc3ccc(C(=O)N[C@H]4CC[C@H](N5CCN(CC6CC6)CC5)CC4)cc3OC)nc2N1C(C)C` [Volasertib (BI 6727)] to `CCC(=O)Nc1cccc(Oc2nc(Nc3ccc(N4CCN(C)CC4)cc3OC)ncc2Cl)c1`, the “difference in log2 fold change of viability” value (shortened to “difference in log2 fold change”) falls from -0.0557 to -0.831.

`CN1CCCN(C(=O)c2cccc(-c3ccc(/C=C4/C(=O)Nc5ccc(Cl)cc54)o3)c2)CC1` and `O=C1NC(=O)C(=Cc2ccc(-c3ccc(F)cc3)o2)S1` (stereo in doubt) are within 0.2 log units of each other in “difference in log2 fold change” value: -0.148 for the first, -0.0657 for the second.

`CNCc1ccc(-c2cc(-c3nc(-c4ccc(S(=O)(=O)C(C)C)cc4)cnc3N)on2)cc1` and `CC(C)n1nc(-c2ccc3oc(N)nc3c2)c2c(N)ncnc21` are within 0.2 log units of each other in “difference in log2 fold change” value: -0.00074 for the first, -0.0452 for the second.

First: CC(=O)Nc1cccc(-n2c(=O)n(C3CC3)c(=O)c3c(Nc4ccc(I)cc4F)n(C)c(=O)c(C)c32)c1
Second: Cn1c(=O)c(F)c(Nc2ccc(I)cc2F)c2c(=O)n(C[C@@H](O)CO)cnc21
The “difference in log2 fold change” value of the first is higher: -0.368 for the first, -1.3 for the second.

`COc1cc2ncnc(Oc3ccc(CC(=O)Nc4cnn(C(C)C)c4)cc3)c2cc1OC` and `COc1cccc(-c2cc(=O)c3ccccc3o2)c1N` are within 0.2 log units of each other in “difference in log2 fold change” value: -0.126 for the first, -0.103 for the second.

Compared with `CNc1nc(-c2ccc3c(N)n[nH]c3c2)cc(N2C[C@@H](C(=O)NC3CCCCC3)CC[C@H]2C)n1`, `CN1CCN(CCOc2cc(OC3CCOCC3)c3c(Nc4c(Cl)ccc5c4OCO5)ncnc3c2)CC1` [Saracatinib (AZD0530)] is lower in “difference in log2 fold change” value: 0.221 for the first, -1.34 for the second.

First: Cn1sc(=O)n(Cc2ccccc2)c1=O
Second: CO[C@H]1C[C@@H]2CC[C@@H](C)[C@@](O)(O2)C(=O)C(=O)N2CCCC[C@H]2C(=O)O[C@H]([C@H](C)C[C@@H]2CC[C@@H](O)[C@H](OC)C2)CC(=O)[C@H](C)/C=C(\C)[C@@H](O)[C@@H](OC)C(=O)[C@H](C)C[C@H](C)/C=C/C=C/C=C/1C [Rapamycin (Sirolimus)]
The “difference in log2 fold change” value of the first is higher: 0.221 for the first, -0.339 for the second.
